Laboratory results taken from PubChem BioAssay.

Test: small-molecule binders of probe aNOTCH3, primary screen, biochemical, small-molecule microarray, 635/667 nm fluorescence (AID 1120);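 further: probe is a biotin-tagged antibody raised against NOTCH3 rather than NOTCH3 protein; score merges spot fluorescence near 667 nm with spot signal to noise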
Conditions: higher = more signal

Row | SMILES | composite z-score
1 | C=CC[C@]1(C(=O)NCc2ccccc2)N=C(c2ccc(OCCCO)cc2)O[C@H]1c1ccccc1 | 0.0488
2 | COc1ccc(O[C@H]2C=C[C@@H](c3ccccc3)O[C@@H]2COC(=O)CCC(C)=NOC(C)CN2CCCCc3nc(C)c(C)cc32)cc1 (stereo not given in full) | -0.0918
3 | CO[C@@H]1COC(=O)CC=C[C@@H](C)[C@@H]2C=C[C@@H](O)[C@@H](COC(=O)CC=C[C@H]1C)O2 | 0.0864
4 | CCOC(=O)[C@H](Cc1ccccc1)NC(=O)CCC1CC(OC(=O)NCCc2ccc(F)cc2)CC2(CCCC(COC(=O)NCC(c3ccccc3)c3ccccc3)O2)O1 (stereo not given in full) | -0.0893
5 | C[C@H]1CC[C@@H](C(=O)O)N[C@@H]1c1ccc(C#CCN(C)C)cc1 | 0.0556
6 | O=C1NC(=O)C2C1C=CC(C(O)Cc1ccccc1)N2Nc1ccccn1 (stereo not given) | -0.0311
7 | CCOC(=O)CCN1C(=O)[C@H]2[C@H]3[C@H](O)[C@H](O)CC(=NOC[C@@H](O)COCc4ccco4)[C@@H]3CC[C@H]2C1=O | -0.0932
8 | CC(C)(C)N1C(=O)[C@H]2[C@H]3[C@H](O)[C@H](O)CC(=NOCc4ccccc4)[C@@H]3CC[C@H]2C1=O | 0.111
9 | COC(=O)[C@@]1(Cc2ccccc2)[C@H]2c3cc(C(=O)N4CCCC4)n(Cc4ccccn4)c3C[C@H]2CN1C(=O)c1ccccc1 | 0.697
10 | C[C@@H](c1ccccc1)N1C(=O)[C@H]2[C@H]3[C@H](O)[C@H](O)CC(=NOC[C@@H](O)COCc4ccco4)[C@@H]3CC[C@H]2C1=O | -0.161
11 | COc1ccc(O[C@H]2C=C[C@@H](c3ccccc3)O[C@@H]2COC(=O)CCC(C)=NOCC[C@@H]2C=C[C@H](OC(C)=O)[C@@H](COC(C)=O)O2)cc1 | 0.297
12 | O=C1[C@H]2[C@H]3[C@H](O)[C@H](O)CC(=NOC[C@@H](O)COCc4ccco4)[C@H]3CC[C@H]2C(=O)N1c1cccc(Oc2ccccc2)c1 | -0.304
13 | COC(=O)CC=C[C@@H](C)[C@@H](C=NO[C@@H](C)c1cc(-c2c(C)cc(C)cc2C)no1)OC | -0.161
14 | COc1ccc(COC(=O)NN=C2C[C@@H](O)[C@@H](O)[C@@H]3[C@@H]4C(=O)N(Cc5ccc6c(c5)OCO6)C(=O)[C@@H]4CC[C@@H]23)cc1 | 0.218
15 | C[C@@H]1CCC2C(=O)N(Cc3ccccc3)C[C@@H](O)CN2[C@H]1c1ccc(Br)cc1 (stereo not given in full) | -0.0362
